The text below walks through data of PubChem BioAssay AID488969 (Vanderbilt High Throughput Screening Facility, 2010).

SMILES strings stand for the structures. Over roughly 110,000 compounds, “z-score” has its median near -0.1; the highest 2% begin near 2. The sample holds the highest values, similar compounds and a random draw of the others, so the mix is not that of the screen. Active and inactive are the calls of the source.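 Rule for the calls: active = z-score in the third read window above 3 or below -3; inactive = the rest.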

Sequence of Metabotropic glutamate receptor 8 (Rattus norvegicus) (P70579 whole entry, looked up): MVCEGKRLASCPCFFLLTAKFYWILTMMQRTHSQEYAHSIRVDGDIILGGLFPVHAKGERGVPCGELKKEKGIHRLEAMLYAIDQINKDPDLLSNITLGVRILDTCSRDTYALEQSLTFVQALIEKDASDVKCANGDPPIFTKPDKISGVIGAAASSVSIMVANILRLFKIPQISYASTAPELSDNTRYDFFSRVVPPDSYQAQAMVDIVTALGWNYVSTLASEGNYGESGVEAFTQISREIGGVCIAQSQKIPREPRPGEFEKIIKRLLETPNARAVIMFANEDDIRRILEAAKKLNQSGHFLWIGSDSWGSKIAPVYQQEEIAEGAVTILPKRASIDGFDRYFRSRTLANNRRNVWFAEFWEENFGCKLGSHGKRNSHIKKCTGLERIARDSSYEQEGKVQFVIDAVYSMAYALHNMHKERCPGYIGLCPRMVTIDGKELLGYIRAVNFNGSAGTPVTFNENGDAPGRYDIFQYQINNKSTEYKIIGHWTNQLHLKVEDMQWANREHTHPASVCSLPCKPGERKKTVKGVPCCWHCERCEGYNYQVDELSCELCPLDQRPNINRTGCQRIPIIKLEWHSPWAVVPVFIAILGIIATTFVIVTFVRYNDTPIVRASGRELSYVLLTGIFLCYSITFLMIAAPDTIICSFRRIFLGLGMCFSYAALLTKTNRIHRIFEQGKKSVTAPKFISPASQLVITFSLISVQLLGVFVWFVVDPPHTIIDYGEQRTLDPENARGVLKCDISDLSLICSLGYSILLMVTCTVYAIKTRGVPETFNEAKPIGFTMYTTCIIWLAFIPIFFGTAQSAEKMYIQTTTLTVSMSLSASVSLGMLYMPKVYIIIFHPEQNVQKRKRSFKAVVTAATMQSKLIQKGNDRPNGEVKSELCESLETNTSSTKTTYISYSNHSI

This assay concerns the target Metabotropic glutamate receptor 8 (Rattus norvegicus) (UniProt P70579). The assay is described as follows: rat mGluR8 modulators via GIRK flux, primary screen, cell-based, thallium flux, HTS (AID 488969). Particulars: HEK293 rat mGluR8, GIRK (G protein-gated inwardly rectifying potassium channel) thallium flux, FluoZin2; at 10 µM; stronger effect = higher value; submaximal glutamate (EC20) added with thallium.
For `CCCCC1CC(CSc2ncn[nH]2)OC1=O` (stereo not drawn), the z-score is -0.0735. Consider `COc1ccc(OCC(=O)Nc2ccccc2OC(F)F)cc1`, for which the z-score amounted to 2.69. Next, `CCNC(=S)NNC(=O)c1cccs1`: -0.146. In the case of `Cc1cccc(NC(=O)NC(=S)NC(=O)c2ccccc2)c1`, the z-score amounted to 2.86.

Consider `COC(=O)c1c(NC(=S)NC(=O)c2ccco2)sc2c1CCCC2`, for which the z-score is 3.53 (active). Take `CCc1cc(C(=O)N=Nc2c(O)[nH]c3ccc([N+](=O)[O-])cc23)c2ccccc2n1`: the z-score is -0.481. To `CCOC(=O)c1ccc(CNCc2ccccc2)cc1` belongs -0.07; to `O=C(Nc1ccccc1)c1cccc(N2C(=O)CCC2=O)c1`, -0.0312. For `Cc1cccc(NC(=O)c2cccs2)n1`, the z-score is 0.965. In turn, `COc1ccc(C(C)=O)cc1CN1C(=O)C(C)N(c2ccc(C)cc2)C1=O` (stereo not drawn) had a z-score of -0.0103.

`CCc1ccc(Nc2nc3ccccc3c(=O)s2)cc1` registered a z-score of 2.82. Next, `CCOC(=O)C1=C(C)C2C3C(=O)N(c4ccccc4C)C(=O)C3C1(C)C1C(=O)N(c3ccccc3C)C(=O)C21` (stereo not drawn): -0.246. On to `O=C(COC(=O)COc1ccccc1Cc1ccccc1)Nc1cccnc1Cl`, for which the z-score is -0.941. Next, `CS(=O)(=O)N(CCc1ccccc1)CC(=O)NCc1cccnc1`: 0.68; `Cc1ccc(C(=O)N/N=C/c2ccc([N+](=O)[O-])s2)cc1`: -0.176.

In turn, `O=C(CCSc1ccc(Cl)cc1)NC1CCCCC1` gave a z-score of -0.109. To `Cc1nc(/N=C(\N)NC(=O)c2ccccc2)nc2ccccc12` belongs 2.8. To `CC(=O)Nc1c(OC(C)=O)ccc2c(C)cc(=O)oc12` belongs -0.24. To `COCCNC(=O)c1ccc(-n2c(SCc3cc(F)ccc3F)nc3ccccc3c2=O)cc1` belongs -0.0902; to `CCCCCCOC(=O)C(C#N)c1nc2ccccc2nc1N1CCN(CC)CC1` (stereo not drawn), 0.709; to `COc1ccc(C(=O)c2ccc(CC#N)s2)cc1`, -0.0619. `CCOC(=O)N1CCN(C(=O)CN(c2cc(C(F)(F)F)ccc2Cl)S(C)(=O)=O)CC1` returned a z-score of 0.421.

In the case of `Cc1c(C(=O)Nc2ccccc2)cn2c(nc3ccccc32)c1C#N`, the z-score is -0.348. Next, `CC(=O)SC(C)CC(=O)NCc1ccccc1` (stereo not drawn): -0.123; `CN(C)c1ccc(C2C3C(=O)NC(=O)C3ON2c2ccc(Cl)cc2)cc1` (stereo not drawn): 2.58. Next, `CC(=O)c1cccc(NC(=O)C2CC(c3ccc(F)cc3)=NO2)c1` (stereo not drawn): -0.0875; `CCN(C(=O)CSc1ncccc1C(=O)OC(C)C)c1cccc(C)c1`: -0.441; `O=C(COc1ccc(C(=S)N2CCOCC2)cc1)N1CCCC1`: -0.301. In turn, `Cc1cc(C)n(-c2nc3ccccc3nc2NCCc2ccccc2)n1` came in with a z-score of -0.16. `CCCCn1c(-c2csc3c2CCCC3)n[nH]c1=S`: the z-score was 6.19 (active). Turning to `Fc1ccc(NC(=S)NN=C2CCCCCC2)cc1`, the z-score is 12 (active). Turning to `O=C(CN(C(=O)c1cccc([N+](=O)[O-])c1)C1CCCCC1)Nc1ccc(Cl)c([N+](=O)[O-])c1`, the z-score was -0.137. Next, `Cn1c(CSc2nc3ccccc3s2)n[nH]c1=S`: 1.41; `CC1(C)Cc2ccccc2-c2nnc(SCC(=O)N3CCN(c4ccccc4)CC3)n21`: 3.2 (active). `CCOC(=O)N1CCC(NCCNC(=O)c2ccccc2)CC1` yielded a z-score of 0.292.

`CCOC(=O)c1cc(C#N)c(Oc2ccc(F)cc2)nc1-c1ccccc1` yielded a z-score of -0.0477. Turning to `CCN(CC)CCn1cnc2c([nH]c3cccc(OC)c32)c1=O`, the z-score is -0.0646. To `Cc1ccc(Nc2nnc(SC/C(O)=C(\C#N)c3nc4ccccc4[nH]3)s2)c(C)c1` belongs -0.166; to `O=C(Cn1[nH]c(=O)c2ccccc2c1=O)NCc1cccnc1`, -0.377. Regarding `Cc1ccc(S(=O)(=O)N2CCCCC2)cc1NC(=O)COC(=O)c1cc[n+]([O-])cc1`, the z-score is -0.223. In turn, `CCNC(=S)NNC(=O)c1cc(-c2cccc(C)c2)nc2ccccc12` returned a z-score of 0.214. In turn, `N#Cc1ccccc1CSc1ccc(-c2nc3ccccc3[nH]2)cn1` registered a z-score of -0.154. For the molecule `COC(=O)c1cnn2c(C(F)(F)F)cc(-c3ccccc3)nc12`, the z-score is -0.00832. To `CC(=O)NC1=NN(C(C)=O)C(C)(CS(=O)(=O)c2ccc(C)c(C)c2)S1` (stereo not drawn) belongs -0.323; to `COc1ccc2nc(NC(=O)CN(c3ccc(C)cc3)S(=O)(=O)c3c(C)nn(C)c3C)sc2c1`, 0.03.

As to `CCOC(=O)Cc1nnc(Nc2cccc(C)c2)c2ccccc12`, the z-score is -0.988. To `CC1(C)C(=O)OC(c2cccn2-c2ccc([N+](=O)[O-])cc2)C(C)(C)C1=O` (stereo not drawn) belongs -0.471; to `O=C(C[n+]1cc(-c2ccccc2)n2c1CCC2)N1c2ccccc2Sc2ccccc21`, -0.288; to `Nc1nc(CSC(=S)N2CCOCC2)nc(Nc2ccccc2)n1`, 2.25. To `CC(C)(C)NC(=O)CN1CCC(O)(c2ccccc2)CC1` belongs -0.263; to `CNC(=O)CCSc1ccc(C)cc1`, 1.02; to `CC1(C)CN2C(=S)N(c3ccccc3)C(c3ccccc3)N2C1` (stereo not drawn), -0.619. As to `NC(=O)CSc1ncnc2c1cnn2Cc1ccccc1`, the z-score is 4.34 (active). To `CC1CCCCN1C(=O)Nc1cccc(Cl)c1` (stereo not drawn) belongs 0.789; to `CC(=O)c1cccc(NC(=O)c2ccco2)c1`, -0.295; to `O=C(N/N=C/c1ccccc1Cl)c1cccc(F)c1`, -0.342.

In the case of `Fc1ccccc1N1CCN(CC2CC3C=CC2C3)CC1` (stereo not drawn), the z-score was -0.343. Molecule `COc1cc2cc(CN(CCc3ccccc3C)C(=S)NCCCN(C)C)c(=O)[nH]c2cc1OC` displayed a z-score of 0.66.
